The list is not random: actives were taken first. Their share in the collection is about 10%.
Six1-Eya2 blk – inhibitors of human Six1/Eya2 interaction; Q15475+O00167; AlphaScreen GST-Six1/His-Eya2 binding, biochemical; stronger effect = lower value; activity change, % (test concentration not listed); 360,000 compounds, 0.56% hits; AID 651725; in the data active = activity change below about -65%; inconclusive = mostly about -30% to -63%
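AlphaScreen with GST-Six1 and His-Eya2 (5X mix: 250 nM and 500 nM), glutathione donor and nickel acceptor beads; buffer 50 mM Tris pH 8.0, 300 mM NaCl, 1 mM TCEP; 1 h at 37 C in the dark.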
JMJD2A Tudor – inhibitors of human JMJD2A Tudor domain; O75164; AlphaScreen JMJD2A-Tudor / H3K4me3 peptide binding; Potency, µM (top dose mostly 114 µM), usual class: inhibitors; 390,000 compounds, 4.4% hits; note: nearly all actives have a fitted effect of over 50% in size
G9a inh – blocks human histone lysine methyltransferase G9a; Q96KQ7; G9a H3K9 monomethylation, AlphaScreen, 2 h; Potency, µM (highest dose often 102 µM), actives largely listed as inhibitors; 350,000 compounds, 8.8% hits; AID 504332; note: nearly all actives have a fitted effect of over 75% in size
Target sequence (Q96KQ7 913-1193 limits assumed): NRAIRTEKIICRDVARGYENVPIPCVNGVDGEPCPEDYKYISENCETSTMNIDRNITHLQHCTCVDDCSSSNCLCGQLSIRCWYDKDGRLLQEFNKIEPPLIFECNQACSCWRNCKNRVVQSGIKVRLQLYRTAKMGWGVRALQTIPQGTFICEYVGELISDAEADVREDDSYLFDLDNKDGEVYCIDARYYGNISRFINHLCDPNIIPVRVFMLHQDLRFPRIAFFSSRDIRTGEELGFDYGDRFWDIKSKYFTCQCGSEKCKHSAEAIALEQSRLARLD
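Using a bead-based AlphaScreen, monomethylated H3K9 product from 2 h room-temperature reactions (G9a 20 nM, peptide 500 nM, SAM 20 uM) was detected with 0.5 ug/mL rabbit anti-H3K9me1 antibody.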
CtBP-E1A inh – CtBP/E1A binding inhibition. AID 651724. activity change, % (concentration not given with the values). AlphaScreen GST-E1A/His-CtBP binding, 1536-well; stronger effect = lower value. 340,000 compounds, 0.49% hits; in the data active = activity change below about -65%; inconclusive = mostly about -30% to -63%
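Homogeneous bead-based format: GST-tagged E1A captured on glutathione donor beads, His-tagged CtBP on nickel acceptor beads; compounds precede bead addition by 2 h at 37 °C.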
BAZ2B block – BAZ2B (human) inhibition | Q9UIF8 | AlphaScreen BAZ2B-H3K14Ac peptide displacement | Potency, µM (top dose mostly 114 µM), usual class: inhibitors | 360,000 compounds, 4.4% hits | AID 504333; note: nearly all actives have a fitted effect of over 60% in size
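Inhibition is scored as reduced AlphaScreen emission. The BAZ2B/b-H3(5-23)K14Ac complex (50 nM each) in PBS pH 7.4, 0.01% Tween-20 meets compound (up to 110 uM) for 30 min at RT before bead addition.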
HP1b binding inh – inhibitors of HP1-beta chromodomain binding to methylated histone tails | AID 540317 | AlphaScreen HP1-beta / biotin-H3K9me3 peptide binding | 390,000 compounds, 0.56% hits | Potency, µM (titrated, usually from 114 µM), actives largely listed as inhibitors; note: nearly all actives have a fitted effect of over 70% in size
Target sequence (P83916 whole entry, looked up): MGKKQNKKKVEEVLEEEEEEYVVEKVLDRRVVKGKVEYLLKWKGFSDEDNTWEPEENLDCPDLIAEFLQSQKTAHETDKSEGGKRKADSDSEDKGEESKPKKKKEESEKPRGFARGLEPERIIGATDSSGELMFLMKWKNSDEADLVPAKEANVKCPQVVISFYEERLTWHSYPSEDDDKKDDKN
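AlphaScreen: HP1-beta (50 nM) preformed 30 min with biotin-H3(1-18)K9me3 peptide (50 nM) in PBS pH 7.4, 0.01% Tween-20. Compound added for 30 min at RT, then streptavidin donor/nickel chelate acceptor beads (10 ug/mL) for 30 min.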
Of the large screens only hits and unclear results are named; the others gave an inactive call. Unless noted, calls come from the whole dose curve; as a rule, active = well fitted inhibition curve with a large enough effect; inconclusive = small, poorly fitted or top-dose-only effect; inactive = no such curve, though single readings can be large or run the other way.

CNC(=O)c1c(NC(=O)c2nc(SCc3ccc(C)cc3)ncc2Cl)sc2c1CCCC2	none (no result: Six1-Eya2 blk, CtBP-E1A inh)
Cc1cccn2c(Nc3ccccc3)c(-c3cccs3)nc12	JMJD2A Tudor inconclusive (no result: Six1-Eya2 blk, CtBP-E1A inh)
CCC(C)NC(=O)c1cc(-c2cccc(OC)c2)on1 (centres undefined)	none (no result: Six1-Eya2 blk, CtBP-E1A inh)
NC(=S)NN=C1c2cc(OCCN3CCOCC3)ccc2-c2ccc(OCCN3CCOCC3)cc21	JMJD2A Tudor inconclusive, G9a inh 31.6µM, CtBP-E1A inh inconclusive, BAZ2B block 39.8µM, HP1b binding inh inconclusive
O=C1c2ccccc2-c2onc3ccc(N4CCCC4)c1c23	Six1-Eya2 blk -67.6, JMJD2A Tudor inconclusive, G9a inh 10µM, CtBP-E1A inh inconclusive, BAZ2B block 14.1µM, HP1b binding inh 20µM
O=C(NC1CCCCCC1)C(=S)N1CCCC1	none (no result: G9a inh)
O=C1CC(NNc2ccccc2)C(=O)N1c1ccccc1 (centres undefined)	G9a inh 8.9µM
COc1ccc(-c2nnc3ccc(SCC(=O)Nc4nccs4)nn23)cc1OC	Six1-Eya2 blk inconclusive, G9a inh 31.6µM, CtBP-E1A inh inconclusive
Cc1ccc(NS(=O)(=O)c2cccc(C(=O)NN3CCOCC3)c2)cc1	none (no result: Six1-Eya2 blk, JMJD2A Tudor, G9a inh, CtBP-E1A inh, HP1b binding inh)
COc1ccc(NC(=S)NCc2ccc3c(c2)cc(C)n3C)cc1	Six1-Eya2 blk inconclusive, JMJD2A Tudor 50µM, G9a inh 40µM, BAZ2B block 45µM, HP1b binding inh inconclusive
S=c1[nH]c2ccccc2s1	G9a inh 11.2µM (no result: Six1-Eya2 blk, JMJD2A Tudor, CtBP-E1A inh, BAZ2B block, HP1b binding inh)
CCCCCn1cnc2c(=S)nc(N)[nH]c21	JMJD2A Tudor 18µM, G9a inh 8.9µM, BAZ2B block inconclusive, HP1b binding inh inconclusive (no result: CtBP-E1A inh)
O=C1CC(c2ccccc2)Oc2cc(O)cc(O)c21 (centres undefined)	none
CSc1nnc(N2C(=O)C(O)=C(C(=O)c3ccco3)C2c2ccccc2F)s1 (centres undefined)	JMJD2A Tudor 50µM
Cc1nn(CCOc2ccccc2Cl)c(C)c1[N+](=O)[O-]	G9a inh 50µM
Cn1c(=O)n(C)c2cc(CNCc3ccc(C(=O)O)cc3)ccc21	none (no result: Six1-Eya2 blk, CtBP-E1A inh)
O=C(CSc1ncn[nH]1)c1ccc2c(c1)OCO2	JMJD2A Tudor 31.6µM
CCCCCSc1nnc2c(n1)OC(CC)Nc1ccc(Br)cc1-2 (centres undefined)	none (no result: Six1-Eya2 blk, CtBP-E1A inh)
CSc1nsc(SCC(=O)Nc2ccc(Cl)c(C(=O)O)c2)n1	G9a inh 50µM
CCOC(=O)c1cc2sccc2n1CC(=O)Nc1ccc(OC)cc1OC	G9a inh 13µM
O=C(O)CSC1CC(=O)N(c2cccc(Cl)c2)C1=O (centres undefined)	none
C=CCC1(O)CC(c2ccco2)NC(c2ccco2)C1CCC (centres undefined)	JMJD2A Tudor 4.5µM, G9a inh 32µM, BAZ2B block 50µM, HP1b binding inh inconclusive
CCc1cc(-c2n[nH]c(=S)n2CC)cs1	JMJD2A Tudor 8.9µM, G9a inh inconclusive
CSc1ccc(S(=O)(=O)N2CCN(Cc3ccc4c(c3)OCO4)CC2)cc1	G9a inh 79µM
CC(=O)c1sc(NC(=O)C2CCN(C(=O)c3ccc(F)cc3)CC2)nc1-c1ccccc1	G9a inh 44.7µM
CN(C)CCCN(C(=O)COc1ccc(Cl)cc1)c1nc2cc3c(cc2s1)OCCO3	JMJD2A Tudor inconclusive, G9a inh 50µM
Fc1cccc(CSc2ccc3nnc(-c4cccnc4)n3n2)c1	Six1-Eya2 blk -67, CtBP-E1A inh inconclusive
COc1ccccc1/C=c1\sc2nc(-c3ccco3)nn2c1=O	JMJD2A Tudor 18µM, G9a inh 20µM, BAZ2B block 35µM, HP1b binding inh 50µM
COc1ccccc1N1CCN(S(=O)(=O)c2ccc(-c3cc(C(F)(F)F)on3)s2)CC1	none (no result: Six1-Eya2 blk, CtBP-E1A inh)
CCOC(=O)Cn1c(S(=O)(=O)Cc2ccc(Cl)cc2)nc(-c2ccccc2)c1-c1ccccc1	none (no result: G9a inh)
CCc1cc(=O)oc2c(CN3CCCC3)c(O)c(Cl)cc12	none
CN(C)C(=O)CSc1nnc(Cc2ccccc2)n1Cc1ccco1	G9a inh inconclusive
COC(=O)CCCCCn1c(-c2ccccc2)cn2c3c(=O)n(C)c(=O)n(C)c3nc12	none (no result: Six1-Eya2 blk, CtBP-E1A inh)
COc1ccc(Nc2nc(-c3sc(NC(C)=O)nc3C)cs2)cc1	G9a inh 40µM (no result: Six1-Eya2 blk, JMJD2A Tudor, CtBP-E1A inh, HP1b binding inh)
CCCOc1ccc(C(=O)CCN2CCCCC2)cc1	G9a inh 17.8µM
O=C1c2ccccc2-c2onc3c(Oc4ccccc4)cc(O)c1c23	G9a inh inconclusive, BAZ2B block 35µM (no result: Six1-Eya2 blk, JMJD2A Tudor, CtBP-E1A inh, HP1b binding inh)
CCCCc1ccc(Nc2nc(N3CCOCC3)nc(N3CCOCC3)n2)cc1	G9a inh 50µM
COc1ccc(N2CCN(C(=O)c3cccc(S(=O)(=O)N4CCc5ccccc54)c3)CC2)cc1	Six1-Eya2 blk inconclusive, JMJD2A Tudor 40µM, CtBP-E1A inh inconclusive, HP1b binding inh inconclusive (no result: G9a inh, BAZ2B block)
Oc1cccc(/C=N/N2CCCCC2)c1O	G9a inh 44.7µM (no result: CtBP-E1A inh)
O=C1c2ccccc2C(=O)C12OC2c1ccc(Cl)cc1 (centres undefined)	G9a inh inconclusive (no result: Six1-Eya2 blk, JMJD2A Tudor, CtBP-E1A inh, HP1b binding inh)
CCCOC(=O)c1ccc(NC(=O)C2CC(=O)N(c3ccc(C)cc3)C2)cc1 (centres undefined)	none (no result: Six1-Eya2 blk, CtBP-E1A inh)
CC(C)CCNC(=S)Nc1ccccn1	G9a inh 1µM
COc1cc(OC)cc(C(=O)NCC(=O)N2CCN(c3ccc(O)cc3)CC2)c1	JMJD2A Tudor 22µM, G9a inh 22µM, HP1b binding inh inconclusive
O=C(COC(=O)/C=C/c1ccccc1)Nc1cccnc1Cl	G9a inh 50µM
COc1cc(C2C3=C(CC(C)(C)CC3=O)OC(N)=C2[N+](=O)[O-])ccc1O (centres undefined)	G9a inh 50.1µM

Compound activity (PubChem BioAssay)
